Test results taken from PubChem BioAssay (NCI).
Where “and” joins values, the source holds several entries; their conditions need not be identical. Equal entries are not always repeated. The panel holds about 79,000 compounds, 15% with a hit somewhere; the sample as a whole holds those more often. Some compounds were tested as several samples or in several runs, with calls that do not always agree. Calls of active or inactive are those of the source. No stated cut-off is given here; in the data, active means growth inhibition above about 70%; inactive means the rest.

Key:
[1] = NCI Yeast Anticancer Drug Screen. Data for the rad50 strain (AID 155);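 further: 0% = growth of vehicle-only cultures of the same strain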; conditions: S. cerevisiae rad50 strain growth inhibition, stronger effect = higher value
Outline: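 Cells are treated with compound, grown, and their growth is then scored against vehicle-only cultures of the same repair-deficient yeast strain.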

[2] = NCI Yeast Anticancer Drug Screen. Data for the mec2-1 strain (AID 157); conditions: S. cerevisiae mec2-1 strain, stronger effect = higher value
Outline: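 Test agents were screened against the mec2-1 yeast strain, with defined DNA repair or cell cycle alteration. Growth was scored as inhibition against vehicle-only controls.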

[3] = NCI Yeast Anticancer Drug Screen. Data for the sgs1 mgt1 strain (AID 161);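 further: 0% = growth of cultures given vehicle only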; conditions: S. cerevisiae sgs1 mgt1 strain, stronger effect = higher value
Outline: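 Inhibition of yeast growth, normalised to vehicle-treated controls, is reported for a strain bearing genetic alterations in DNA damage repair.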

[4] = NCI Yeast Anticancer Drug Screen. Data for the cln2 rad14 strain (AID 165);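 further: 0% = growth equal to vehicle treated cultures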; conditions: S. cerevisiae cln2 rad14 strain, stronger effect = higher value
Outline: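 Growth of compound-exposed yeast (cln2 rad14 genotype) measured and expressed as inhibition relative to vehicle.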

[5] = NCI Yeast Anticancer Drug Screen. Data for the bub3 strain (AID 167); conditions: S. cerevisiae bub3 mutant strain, stronger effect = higher value
Outline: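 Part of a panel of yeast mutants defective in DNA damage repair or cell cycle regulation. Each strain is grown with compound, and inhibition is calculated relative to solvent-treated cultures.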

[6] = NCI Yeast Anticancer Drug Screen. Data for the mlh1 rad18 strain (AID 175); conditions: S. cerevisiae mlh1 rad18 strain growth inhibition, stronger effect = higher value
Outline: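 In this whole-cell yeast screen, a strain with altered DNA damage repair is challenged with compound, and its growth is measured against matched vehicle-treated controls.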

[7] = at 5.0 µM (retest, dose inferred, filed as 0.5)
[8] = at 50.0 µM (retest, dose inferred, filed as 5.0)

Measured: growth inhibition

Nc1nc(-c2ccccn2)cc2ccccc12
inactive: [1]; [7] 5% | [1]; [8] 63% | [1]; at 50.0 µM -2.25% | [2]; [7] 25% | [2]; at 50.0 µM -11.2% | [3]; [7] 22% | [3]; at 50.0 µM 4.35% | [4]; [7] 21% | [4]; [8] 62% | [4]; at 50.0 µM 4.4% | [5]; [7] 1% | [5]; [8] 61% | [5]; at 50.0 µM 7.35% | [6]; [7] 29% | [6]; at 50.0 µM 11.1%
active: [2]; [8] 76% | [3]; [8] 77% | [6]; [8] 85%

CCN(C(=O)C(Cl)Cl)C(Cc1ccccc1)c1ccccc1 (stereo not given)
inactive: [1]; [7] -1% | [1]; [8] 58% | [2]; [7] -1% | [2]; [8] 61% | [3]; [7] -1% | [4]; [7] -4% | [5]; [7] 10% | [5]; [8] 61% | [6]; [7] 2%
active: [1]; at 50.0 µM 91.5% | [2]; at 50.0 µM 96.3% | [3]; [8] 80% | [3]; at 50.0 µM 93.8% | [4]; [8] 74% | [4]; at 50.0 µM 86.8% | [5]; at 50.0 µM 86.8% | [6]; [8] 72% | [6]; at 50.0 µM 86%

Nc1ncnc2c1ncn2C1SC(CO)C(O)C1O (stereo not given)
inactive: [1]; [7] 0% | [1]; [8] 8% | [1]; at 50.0 µM 4.35% and 13.3% and 42.6% | [2]; [7] -6% | [2]; [8] 5% | [2]; at 50.0 µM 32.3% and 4.55% and -7.25% | [3]; [7] 0% | [3]; [8] 7% | [3]; at 50.0 µM 3.2% and 3.55% and 36.1% | [4]; [7] -4% | [4]; [8] -4% | [4]; at 50.0 µM 11.2% and 44.8% and 2.35% | [5]; [7] -3% | [5]; [8] -7% | [5]; at 50.0 µM -21.4% and -3.85% and -4.3% | [6]; [7] 13% | [6]; [8] 25% | [6]; at 50.0 µM 14.7% and 4.75% and -3.25%

CCOC(=O)C(Cc1c[nH]c2cc([N+](=O)[O-])ccc12)NS(=O)(=O)c1ccc2ccccc2c1 (stereo not given)
active: [1]; [8] 96% | [1]; at 50.0 µM 95.3% | [2]; [8] 98% | [2]; at 50.0 µM 97.3% | [3]; [8] 98% | [3]; at 50.0 µM 97.2% | [4]; [8] 94% | [4]; at 50.0 µM 94.2% | [5]; [8] 98% | [5]; at 50.0 µM 97.8% | [6]; [8] 97% | [6]; at 50.0 µM 95.7%
inactive: [1]; [7] -19% | [2]; [7] 2% | [3]; [7] -4% | [4]; [7] -17% | [5]; [7] 9% | [6]; [7] -19%

O=[N+]([O-])c1c(Cl)nc2ccccn12
active: [6]; at 50.0 µM 70.5%
inactive: [1]; [7] 2% | [1]; [8] 26% | [1]; at 50.0 µM 14.4% | [2]; [7] 3% | [2]; [8] 28% | [2]; at 50.0 µM 26.1% | [3]; [7] 2% | [3]; [8] 27% | [3]; at 50.0 µM 31.1% | [4]; [7] 2% | [4]; [8] 15% | [4]; at 50.0 µM -0.55% | [5]; [7] 0% | [5]; [8] 14% | [5]; at 50.0 µM -2.05% | [6]; [7] 2% | [6]; [8] 26%

N#CNC1=NCOCN1
inactive: [1]; [7] -3% | [1]; [8] 6% | [1]; at 50.0 µM -1.6% and 21.8% | [2]; [7] 2% | [2]; [8] 10% | [2]; at 50.0 µM 22.4% and 1.35% | [3]; [7] 2% | [3]; [8] -9% | [3]; at 50.0 µM 13.8% and 8.55% | [4]; [7] 4% | [4]; [8] 11% | [4]; at 50.0 µM 13.3% and 18.8% | [5]; [7] -12% | [5]; [8] -3% | [5]; at 50.0 µM 10.1% and -8.85% | [6]; [7] 12% | [6]; [8] 9% | [6]; at 50.0 µM 64.4% and 18.4%

CC(=O)c1c2ccccc2cc2ccccc12
68.4% (inactive) and 92.3% (active): [1]; at 50.0 µM
inactive: [1]; [7] 7% and 61% | [2]; [7] 9% and 44% | [3]; [7] 6% and 45% | [4]; [7] 12% and 49% | [5]; [7] 17% and 56% | [6]; [7] 9% and 46%
active: [1]; [8] 74% and 96% | [2]; [8] 88% and 98% | [2]; at 50.0 µM 79% and 96.5% | [3]; [8] 77% and 98% | [4]; [8] 89% and 96% | [4]; at 50.0 µM 72.4% and 89.1% | [5]; [8] 95% and 97% | [5]; at 50.0 µM 79.5% and 95.6% | [6]; [8] 94% and 97% | [6]; at 50.0 µM 75% and 96.2%
53% (inactive) and 94.7% (active): [3]; at 50.0 µM

CCCCCCCN
active: [1]; [8] 89% | [2]; [8] 85% | [3]; [8] 91% | [5]; [8] 86% | [6]; [8] 88%
inactive: [1]; [7] 1% | [1]; at 50.0 µM 50% | [2]; [7] -9% | [2]; at 50.0 µM 20.9% | [3]; [7] -2% | [3]; at 50.0 µM 19.9% | [4]; [7] -5% | [4]; [8] 52% | [4]; at 50.0 µM 33.7% | [5]; [7] -2% | [5]; at 50.0 µM 12.1% | [6]; [7] -5% | [6]; at 50.0 µM 48.1%

COc1ccc2[nH]c3c(C)c4ccncc4c(C)c3c2c1
inactive: [2]; [7] 40% | [3]; [7] 39% | [4]; [7] 21% | [5]; [7] 30% | [6]; [7] 55%
active: [1]; [7] 95% | [1]; [8] 99% | [1]; at 50.0 µM 92.6% and 99% | [2]; [8] 99% | [2]; at 50.0 µM 93.7% and 99.5% | [3]; [8] 99% | [3]; at 50.0 µM 93.2% and 99.4% | [4]; [8] 99% | [4]; at 50.0 µM 91.8% and 99% | [5]; [8] 99% | [5]; at 50.0 µM 92.7% and 99.3% | [6]; [8] 99% | [6]; at 50.0 µM 92.8% and 99.4%

Nc1ccc2cc3ccc(N)cc3nc2c1
38.1% (inactive) and 73.2% (active): [1]; at 50.0 µM
inactive: [1]; [7] 21% | [2]; [7] 9% | [2]; [8] 31% | [2]; at 50.0 µM 32.5% and 54.3% | [3]; [7] 11% | [3]; [8] 37% | [3]; at 50.0 µM 3.15% and 35% | [4]; [7] 12% | [4]; [8] 11% | [4]; at 50.0 µM 9.45% and 69.2% | [5]; [7] 6% | [5]; [8] 20% | [5]; at 50.0 µM 19.8% and 36.3% | [6]; [7] 9% | [6]; [8] 51%
active: [1]; [8] 86%
15.5% (inactive) and 77% (active): [6]; at 50.0 µM

ClCCCN(CCCCl)c1ccc(C=Nc2cccc(Cl)c2)cc1
active: [1]; [8] 89% | [1]; at 50.0 µM 91.3% | [3]; [8] 90% | [3]; at 50.0 µM 92.8% | [4]; [8] 88% | [4]; at 50.0 µM 86.2% | [6]; [8] 89% | [6]; at 50.0 µM 78.5%
inactive: [1]; [7] 16% | [2]; [7] -4% | [2]; [8] 8% | [2]; at 50.0 µM -1.2% | [3]; [7] 24% | [4]; [7] 8% | [5]; [7] -4% | [5]; [8] -14% | [5]; at 50.0 µM -13% | [6]; [7] 17%

O=c1[nH]c2cc([N+](=O)[O-])ccc2nc1/C=C(\O)c1ccc([N+](=O)[O-])cc1
active: [1]; [8] 86% | [3]; [8] 85% | [5]; [8] 86% | [6]; [8] 77%
82.1% (active) and -3.95% (inactive): [3]; at 50.0 µM
inactive: [1]; [7] 21% | [1]; at 50.0 µM 54.2% and -3.6% | [2]; [7] -4% | [2]; [8] 59% | [2]; at 50.0 µM 16.1% and -6.35% | [3]; [7] 13% | [4]; [7] 4% | [4]; [8] 38% | [4]; at 50.0 µM 34% and -15.9% | [5]; [7] 11% | [5]; at 50.0 µM 4.75% and 5.75% | [6]; [7] 6% | [6]; at 50.0 µM 68.4% and -1.4%

CCCC1=CCCC1
inactive: [1]; [7] 2% | [1]; [8] 8% | [2]; [7] 2% | [2]; [8] -6% | [3]; [7] -1% | [3]; [8] 1% | [3]; at 50.0 µM 50.9% | [4]; [7] 0% | [4]; [8] 2% | [4]; at 50.0 µM 50% | [5]; [7] 1% | [5]; [8] 1% | [6]; [7] 0% | [6]; [8] 5% | [6]; at 50.0 µM 50.2%
active: [1]; at 50.0 µM 91.1% | [2]; at 50.0 µM 92.5% | [5]; at 50.0 µM 96.8%

CC(=O)Oc1ccc2c(c1)Oc1cc(OC(C)=O)ccc1C21OC(=O)c2ccccc21
16.8% (inactive) and 98.2% (active): [1]; at 50.0 µM
30.9% (inactive) and 96.8% (active): [3]; at 50.0 µM
19.5% (inactive) and 99.5% (active): [2]; at 50.0 µM
18.6% (inactive) and 99.5% (active): [5]; at 50.0 µM
inactive: [1]; [7] 5% | [1]; [8] 5% | [2]; [7] -3% | [2]; [8] 53% | [3]; [7] 3% | [3]; [8] 36% | [4]; [7] 3% | [4]; [8] 54% | [4]; at 50.0 µM 14.2% and -25.1% | [5]; [7] -1% | [5]; [8] 27% | [6]; [7] 14% | [6]; [8] 24%
24.8% (inactive) and 98.7% (active): [6]; at 50.0 µM

CCCc1cc(=O)oc2c3c(c4c(c12)OC(C)(C)CC4)O[C@@H](C)[C@H](C)[C@H]3O
-6.95% (inactive) and 80.1% (active): [1]; at 50.0 µM
inactive: [1]; [7] 8% | [2]; [7] -20% | [3]; [7] -1% | [4]; [7] 21% | [5]; [7] 0% | [6]; [7] -6%
8.05% (inactive) and 85.9% (active): [6]; at 50.0 µM
active: [1]; [8] 90% | [2]; [8] 95% | [3]; [8] 93% | [4]; [8] 94% | [5]; [8] 92% | [6]; [8] 93%
10.9% (inactive) and 88.7% (active): [4]; at 50.0 µM
3.65% (inactive) and 89.6% (active): [3]; at 50.0 µM
16.3% (inactive) and 87.8% (active): [5]; at 50.0 µM
-18.8% (inactive) and 90% (active): [2]; at 50.0 µM
